# In the library only some 0.72% were active in any assay of this set; here they are far more common.
# RGS4 inh: blocks human RGS4-accelerated GTP hydrolysis; Transcreener GDP fluorescence polarization, RGS4-accelerated GTP hydrolysis; Potency, µM (highest dose often 114 µM), for inactives: at the top dose activity change, negative = inhibition, most hits filed as inhibitors; 390,000 tested, 0.039% active; further: potency means the concentration at half of the fitted maximal effect; nearly all actives have a fitted effect of over 75% in size
# Target sequence (P49798 whole entry, looked up): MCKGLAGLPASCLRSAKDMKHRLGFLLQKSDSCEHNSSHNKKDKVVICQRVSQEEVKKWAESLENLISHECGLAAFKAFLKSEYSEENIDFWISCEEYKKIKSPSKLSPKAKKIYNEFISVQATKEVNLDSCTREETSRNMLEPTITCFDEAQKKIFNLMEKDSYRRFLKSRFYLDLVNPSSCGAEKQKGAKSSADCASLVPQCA
#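 MLSMR compounds (23 nl, pin-transferred) preincubated 10 min at room temperature with a 500nM (2x) first reagent, then RGS4 at 900nM (2x) plus Transcreener GDP mix added; fluorescence polarization (620/688 nm) read before and after 90 min at 30 °C.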
# CtBP-E1A inh: inhibitors of CtBP/E1A interaction | AID 651724 | 340,000 tested, 0.49% active | AlphaScreen GST-E1A/His-CtBP binding, 1536-well; stronger effect = lower value | activity change, % (no concentration beside the values); in the data active means activity change below about -65%; inconclusive means mostly about -30% to -63%
#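 Protein mix (5X: 125 nM each GST-E1A, His-CtBP) was incubated with pinned compound 2 h at 37 deg C in dark, in 50 mM Tris pH 8.0 buffer with 300 mM NaCl. Glutathione donor and nickel acceptor beads followed; AlphaScreen signal read after 1 h.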
# Eya2 phos inh: Eya2 (human) phosphatase inhibition | O00167 | recombinant Eya2, OMFP fluorescence dephosphorylation (OMFP is methylfluorescein phosphate) | Potency, µM (highest dose often 76.9 µM), for inactives: at the top dose activity, negative = inhibition, hits mostly inhibitors | 330,000 tested, 0.006% active | AID 488837; further: potency means the concentration at half of the fitted maximal effect
# Target sequence (O00167 whole entry, looked up): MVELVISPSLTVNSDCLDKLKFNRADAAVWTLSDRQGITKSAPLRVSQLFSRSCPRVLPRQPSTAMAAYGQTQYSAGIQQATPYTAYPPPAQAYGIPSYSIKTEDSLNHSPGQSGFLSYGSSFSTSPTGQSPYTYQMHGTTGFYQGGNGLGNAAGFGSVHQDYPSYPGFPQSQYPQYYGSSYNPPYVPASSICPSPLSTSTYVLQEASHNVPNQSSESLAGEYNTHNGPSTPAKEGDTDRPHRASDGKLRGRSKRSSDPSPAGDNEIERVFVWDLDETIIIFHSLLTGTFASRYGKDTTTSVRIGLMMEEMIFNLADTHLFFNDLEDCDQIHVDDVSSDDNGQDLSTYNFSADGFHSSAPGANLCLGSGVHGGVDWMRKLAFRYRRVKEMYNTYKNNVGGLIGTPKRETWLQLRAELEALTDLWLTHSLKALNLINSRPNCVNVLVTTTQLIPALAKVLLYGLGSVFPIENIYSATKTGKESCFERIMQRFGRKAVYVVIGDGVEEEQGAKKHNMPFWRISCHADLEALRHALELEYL
#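 Eya2 (0.2 uM) preincubated 10 min at ambient with compound, then OMFP substrate added at 50 uM; 10 min reaction in 50 mM HEPES pH 7.5, 50 mM NaCl, 5 uM MgCl2, 0.05% BSA, 1 mM DTT. Fluorescence read at Ex 485/Em 525 nm.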
# PI4K2A inh: PI4K2A (human) kinase inhibition; activity change, negative = inhibition, % at 76.9 µM; AID 1346378; Q9BTU6; purified PI4K2A, ADP-Glo luminescence, 1 h; stronger effect = lower value; 420,000 tested, 0.13% active; in the data active means activity change below about -50%; inconclusive means mostly about -30% to -49%;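 further: -100% = wells without enzyme as full effect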
#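 In this quantitative HTS, ADP production by PI4K2A was quantified luminescently after 1 h at ambient temperature; 100 microM adenosine served as plate-quality control.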
# Six1-Eya2 inh: blocks human Six1 binding to Eya2; 360,000 tested, 0.56% active; AlphaScreen GST-Six1/His-Eya2 binding, biochemical; stronger effect = lower value; AID 651725; activity change, % (concentration not given with the values); in the data active means activity change below about -65%; inconclusive means mostly about -30% to -63%
#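 Homogeneous AlphaScreen proximity assay pairing GST-Six1 with His-tagged Eya2 (added as 5X mix: 250 nM and 500 nM) in 50 mM Tris pH 8.0, 300 mM NaCl, 1 mM TCEP. Glutathione donor and nickel acceptor beads; 1 h, 37 °C, dark.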
# USP2a block: USP2a (human) protease inhibition | USP2 core, Ub-CHOP2 coupled fluorogenic reporter, 485/531 | 330,000 tested, 0.01% active | Potency, µM (titrated, usually from 38.3 µM), without a hit: top-dose activity change, negative = inhibition, hits mostly inhibitors | AID 463254 | O75604;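 further: potency means the concentration at half of the fitted maximal effect; plate controls were DMSO wells for no effect and full inhibition by NEM control for full effect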
#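 Deubiquitinase activity read as fluorescence (485/531 nm) after Ub-CHOP2 cleavage activates the enterokinase reporter on its substrate; USP2 core 10nM, Ub-CHOP2 and substrate 25nM each, 30min compound preincubation then 60min RT; data normalized to NEM, curves fitted.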
# * marks the source's active call; other numbers are inactive results; ? = inconclusive; / = no result given; ! = repeats disagree; [ ] = remark or other dose. Unless noted, the call rests on the fitted dose curve; in most records, active means well fitted curve in the direction sought with a large enough effect; inconclusive means small, poorly fitted or top-dose-only effect, or another doubt; inactive means no such curve, though single readings can be large; an effect the other way counts as inactive or inconclusive. Unless noted, on the % scale 0 is the no-effect control and ±100 the full control effect.
SMILES,RGS4 inh,CtBP-E1A inh,Eya2 phos inh,PI4K2A inh,Six1-Eya2 inh,USP2a block
Cc1ccc(C(=O)N/C(=C\c2ccco2)C(=O)NCCCn2ccnc2)cc1C,3.9%,6.7,-11.5%,0.0,-80.6*,-1.0%
O=C(Nc1nc(-c2ccccn2)cs1)c1ccc(-c2ccccc2F)o1,-18.8%,-69.8*,3.1%,-0.7,?,-14.8%
COc1cc(/C=C(\C#N)c2nc3ccc(C)cc3[nH]2)cc([N+](=O)[O-])c1O,-11.8%,-74.6*,4.2%,-3.8,-72.8*,-0.3%
CCC[C@H]1[C@@H](NC(=O)c2ccc(Cl)c(C(F)(F)F)c2)CC[C@@]23CCCN2C(=O)CCC[C@@H]13,/,/,/,1.7,/,/
COC(=O)c1cc2nc(-c3ccc(OC)c(OC)c3)cc(C(F)(F)F)n2n1,0.0%,-12.8,2.5%,0.6,-9.6,1.2%
CCOC(=O)Nc1ccc2c(c1)C(=NNC(N)=S)c1ccccc1-2,-34.9%,-65.1*,/,-1.2,-79.4*,/
CC(C)(C)C1=CC(=Nc2ccccc2N)C=C(C(C)(C)C)C1=O,-6.2%,-79.3*,2.3%,-3.2,-80.6*,-0.5%
COc1cccc(N=Nc2ccc(O)c3ncccc23)c1,-23.5%,-96.4*,5.7%,?,-70.3*,5.4%
COc1ccc(C2/C=C\CN(S(=O)(=O)c3ccc(C)cc3)C(C)C(=O)N2Cc2ccc(F)cc2)cc1 (stereo unspecified),-17.6%,/,/,/,/,/
C[C@@H]1CCN(C(=O)[C@H](CCCN=C(N)N)NS(=O)(=O)c2cccc3c2NC[C@H](C)C3)[C@@H](C(=O)O)C1,/,/,/,-1.0,/,/
c1ccc(N=NC2=NN(c3ccccc3)CS2)cc1,/,?,/,-14.3,-76.9*,/
Cc1nnc(C)n1/N=C/c1c(O)ccc2ccccc12,?,/,-3.6%,1.5,-2.0,0.1%
Nc1nonc1-n1nnc(C(=O)N/N=C/c2cc(Br)ccc2O)c1CNc1ccccc1,22.7%,-3.2,0.3%,3.1,13.1,-1.4%
Cn1c(=O)n(Cc2ccccc2)c(=O)c2c1nc1n2CCN1c1ccccc1,29.2%,/,/,3.9,/,/
COc1cc2c(C#N)c(N3CCN(C)CC3)nc(N)c2c(N)n1,/,/,16.9%,/,/,5.3%
Nc1ccc(S(=O)(=O)Nc2nccc(/C=C/c3ccc([N+](=O)[O-])cc3)n2)cc1,-18.6%,-28.8,-17.9%,-6.3,-16.2,-1.1%
O=C(Nc1nc(-c2ccccn2)cs1)c1ccc([N+](=O)[O-])o1,?,-92.1*,6.1%,-8.8,-73.4*,0.2%
CCOC(=O)c1ccc(NC(=O)CSc2cc(=O)n(CC)c3ccccc23)cc1,-42.9%,/,/,-1.0,/,/
Cc1ccccc1OCC(=O)N/N=C/c1cccc2cccnc12,-12.3%,-12.9,-6.6%,-0.1,-75.8*,1.7%
O=C(N/N=C/c1cccc([N+](=O)[O-])c1)c1cccc2cc[nH]c12,29.5%,3.9,?,0.8,0.5,2.0%
COc1cccc(/C=N/NC(=O)CNC(=O)COc2ccccc2)c1O,7.0%,?,5.0%,-7.0,-83.0*,4.8%
COc1ccc(NC(=O)CSc2ccc3nnc(-c4cccnc4)n3n2)c(OC)c1,-7.0%,-68.0*,0.5%,-1.2,?,0.4%
N#C/C(=C/c1ccc(N2CCCCCC2)o1)c1cccc(F)c1,?,-9.1,22.3%,5.2,-14.9,0.8%
O=C1CSc2ccc(C(=O)N3CCCC(C(=O)N4CCOCC4)C3)cc2N1 (stereo unspecified),/,/,/,-3.2,/,/
CCOc1cc(C=NNC(=O)c2cccc(S(=O)(=O)N3CCCC3)c2)ccc1O,-2.3%,/,7.2%,0.0,-66.5*,1.2%
SMILES,RGS4 inh,CtBP-E1A inh,Eya2 phos inh,PI4K2A inh,Six1-Eya2 inh,USP2a block
COc1ccccc1NC(=O)Cn1c(=O)n(Cc2ccc3c(c2)OCO3)c(=O)c2oc3ccccc3c21,7.0%,/,/,8.6,/,/
Cc1ccnc(NC(c2cc(C)ccc2O)c2ccc3cccnc3c2O)c1 (stereo unspecified),?,/,/,-6.4,/,/
C#CCOCCOCCOCCNc1nc(N2CCN(C(=O)CCCCCCCCCCNC(=O)[C@H](CCCN=C(N)N)n3cc(C[C@@H](C)CC)nn3)CC2)nc(N2CCN(C(=O)CCCCCCCCCCNC(=O)[C@@H]([C@H](C)CC)n3cc(CCCCCN)nn3)CC2)n1,/,/,?,/,/,10µM*
O=[N+]([O-])c1ccc(/C=N/Nc2nc(N3CCCC3)nc(N3CCCC3)n2)o1,29.1%,-1.8,5.8%,-2.5,-10.0,-0.1%
O=C(N/N=C/c1ccccc1O)c1ccncc1,-9.7%,-91.8*,5.4%,2.1,-91.9*,1.8%
Cc1c(NC(=O)/C(C#N)=C/c2ccc(-c3cc(Cl)ccc3Cl)o2)c(=O)n(-c2ccccc2)n1C,?,5.4,6.1%,-0.5,?,4.9%
O=c1cnnc(N/N=C/c2ccccn2)[nH]1,-7.8%[11.4 µM],-97.1*,4.0%,-1.7,-91.8*,-0.3%
CC(=NNC(=S)N1CCC1)c1ccccn1,-39.9%,-95.3*,/,-60.2*,-90.6*,/
O=C(NN1C(=O)/C(=C/c2cc([N+](=O)[O-])ccc2O)SC1=S)c1ccccc1O,/,/,-6.8%,/,/,-0.6%
COc1cc(N=Nc2cccc(S(N)(=O)=O)c2)c2ccccc2c1N,-19.8%,-71.1*,-14.9%,-7.2,?,-1.1%
O=C(O)[C@H](O)c1ccccc1,/,/,/,0.8,/,/
c1ccc2[nH]c3cc4ncnc4cc3nc2c1,-14.6%,-72.9*,22.4%,-11.9,?,?
CN(C)c1ccc(N=Nc2ccccc2C(=O)OCC(=O)Nc2ccccc2C(F)(F)F)cc1,24.0%,-29.2,-1.5%,-6.1,-71.1*,4.3%
O=C(CCOCCOCCOCCOCCC(=O)Nc1c(I)cc(I)c(C(=O)O)c1I)Nc1c(I)cc(I)c(C(=O)O)c1I,/,/,/,-5.8,/,/
COc1ccc(NC(=O)CCNS(=O)(=O)c2cccc3nsnc23)cc1Cl,-9.8%,/,/,-0.2,/,/
COc1ccc(OC)c(NC(=O)Nc2nc(C(N)c3ccccc3Cl)cs2)c1 (stereo unspecified),/,-13.5,/,0.3,-25.0,/
O=c1c2ccccc2cnn1-c1nc2ccccc2[nH]1,2.5%[11.4 µM],2.7,1.5%,-72.8*,0.9,-1.2%
CCCCC/C=C\C/C=C\C/C=C\C/C=C\CCCCCC(=O)O,460.0%[56.9 µM],/,/,/,/,/
O=c1oc2c(O)c(O)cc3c(=O)oc4c(O)c(O)cc1c4c23,?,-12.5,0.1%,-22.5,-74.5*,1.12µM*
Oc1cccc(/C=N/NC(=S)NCCN2CCOCC2)c1O,-8.5%,-93.7*,3.4%,-10.9,-69.3*,1.7%
COc1ccc(CNCCC(c2ccc(OC)cc2)c2ccccc2OC)cc1 (stereo unspecified),5.0%[56.9 µM],-1.2,-15.5%,-1.5,-2.4,-0.6%
